In all, about 320,000 compounds went through this assay and about 9,100 (2.8%) were called active. Roughly 3% stayed inconclusive and do not appear here. What follows is part of a selection rich in actives, with near analogues and random picks from the rest. Unmarked numbers belong to inactive results. Calls follow the shape of the dose curve; as a rule, active = well fitted activation curve with a large enough effect; inconclusive = small, poorly fitted or top-dose-only effect; inactive = no such curve, though single readings can be large or run the other way.
Assay: qHTS Assay for Rab9 Promoter Activators; also: nearly all actives have a fitted effect of over 60% in size; as to activation, negative = inhibition: % of control where 0% means no effect
Conditions: Huh7 Rab9 promoter-luciferase reporter, luminescence, 24 h; series mostly up to 9.22 µM; activation, negative = inhibition: at the top concentration
Excerpt: NIH Chemical Genomics Center [NCGC] NIH Molecular Libraries Probe Production centers Network [MLPCN] MLPCN Grant: MH089537-01 Assay Submitter (PI): Yiannis A. Ioannou NCGC Assay Overview: Niemann Pick Type C (NPC) is a rare neurodegenerative lipidosis that is characterized by lipid storage in the endosomal/lysosomal system. Treatment modalities for this devastating disease are currently non-existent due to the severe obstacles associated with accessing the central nervous system with proteins or genes (Ioannou, 2000). We have developed a new paradigm, termed "Orphan Receptor Bypass Therapy" (ORByT), to address these disorders. This paradigm posits the existence of endogenous "suppressor" proteins whose expression can dramatically improve LSD pathogenesis. The goal is the identification/discovery of small chemical compounds that can modulate the expression of these proteins and provide a new treatment modality for these devastating disorders. One such protein whose overexpression reverses aspects of the NPC phenotype is Rab9. We have developed and optimized a cell based luciferase reporter assay in 1536 well format for the identification of up-regulators of the Rab9 promoter.
The Rab9 promoter is cloned in front of the luciferase reporter gene, therefore […] promoter activation results in luciferase expression. Frozen stock of the Rab9 promoter transfected Huh7 cells were obtained from the laboratory of Dr. Yiannis Ioannou (The Mount Sinai School of Medicine, New York, NY). Cells were propagated and maintained at NCGC in medium containing RPMI-1640 supplemented with 10% FBS, 2mM L-glutamine, and 50ug/ml penicillin/streptomycin. Cells were harvested in and plated for assays in OP-MEM I reduced-serum medium supplemented with 10% FBS. The Amplite luciferase reporter gene assay kit was purchased from ABD Bioquest and prepared/stored according to manufacturers recommendations. qHTS Assay Setup: 1.Dispensed 5ul of Huh7 cells stably expressing Rab9-luciferase at a density of 1500 cells per well 1536-well plates. 2.Incubate cells at 37C, 5% CO2, and 95% humidity for 2 hours. 3.Transferred 23nl per well of compound in DMSO solution. 4.Incubated at 37C, 5% CO2, and 95% humidity for 24 hours. 5.Dispensed 3ul per well of Amplite reagent(ABD Bioquest) per well. 6.Incubate at ambient for 10 minutes. 7.Read using the luminescence protocol on the ViewLux plate reader (Perkin Elmer).
Potency is read from the fitted curve at half-maximal effect.

Compound	activation, negative = inhibition [%]	Potency
Cc1ccc(C(=O)Nc2ccc(C)c(S(=O)(=O)N(C)C)c2)s1		1000 nM (active)
COc1ccc(C)cc1NC(=O)CN1c2cccc3cccc(c23)S1(=O)=O	1.82	
Cc1cc(CO)nn1-c1ccc([N+](=O)[O-])cc1	-2.25	
O=C(NCC(=O)N1CCCCCCC1)c1ccccc1Cl	19.2	
COc1cc(OC)cc(-c2c(-c3cccs3)c3cc(-c4ccc(OC)nc4)ccc3n2C)c1	-5.18	
Cc1ccc(Oc2cnn(-c3ccccc3)c(=O)c2Br)cc1	0.736	
COc1ccc(NC(=O)CCC(=O)Nc2nnc(C3CCCCC3)s2)cc1	10.1	
CCc1ccc(CN(C)C(C)C(=O)Nc2ccc(S(=O)(=O)N3CCCC3)cc2)cc1 (centres undefined)	-0.394	
O=C(CSc1nnc(CN2CCCC2)n1-c1ccc(F)cc1)c1ccc2c(c1)OCO2	-4.68	
CN(c1ccc(O)cc1)c1nc(-c2cccnc2)cs1	2.25	
COc1ccc2c(c1)[C@H]1[C@H](CO2)[C@H](c2ccccc2)[C@]2(C)C(=O)Nc3cc(F)c(F)cc3C(=O)N12	-9.74	
CC(=O)c1ccc(N2CCN(CC(O)c3ccccc3)CC2)cc1 (centres undefined)	-2.02	
COC(=O)c1cc(NC(=O)C2C3C=CC(C3)C2C(=O)O)cc(C(=O)OC)c1 (centres undefined)	-9.89	
CC1CCCN(C(=O)CN2C(=O)c3ccccc3S2(=O)=O)C1 (centres undefined)		2820 nM (active)
C=CCC(NC(=O)Cc1ccccc1)C(=O)NCCC (centres undefined)	-2.37	
CCC(=O)c1cc(F)ccc1OCC(=O)Nc1ccc2c(c1)OCCO2	1.71	
Cc1ccc(N/N=C2\COC(C)(C)CC2=O)cc1		3160 nM (active)
O=C(CN(C(=O)CCC(=O)Nc1nccs1)c1ccc(F)cc1)NCc1ccc2c(c1)OCO2	2.57	
CCOC(=O)c1sc(NC(=O)C2CSC3(C)CCC(=O)N23)nc1C (centres undefined)	-6.76	
O=c1c2ccccc2c(-c2ccc(F)cc2)nn1-c1ccc(C(F)(F)F)cc1	0.147	
Cc1ccc(-n2c(C)cc(C(=O)CN3C(=O)C(=O)N(C4CCCC4)C3=O)c2C)cc1	0.731	
COC(=O)c1ccc(-c2c(-c3ccccc3)ncc3cc(OC)c(OC)cc23)cc1	1.03	
O=C(Nc1cccc([N+](=O)[O-])c1)c1ccc2c(c1)OCO2	25.9	

Compound	activation, negative = inhibition [%]	Potency
CCOc1ncccc1C(=O)OCC(=O)N1c2ccccc2CC1C (centres undefined)	0.841	
CCCn1c(=O)c(C(=O)Nc2cc(C)ccn2)c(O)c2ccccc21	13.5	
Cc1ccc(SCCC(=O)NCc2ccccn2)cc1	-27.2	
CC(C)(C)c1nnc(N/N=C/c2ccc(O)cc2)n(N)c1=O	-0.399	
O=[N+]([O-])c1cc(S(=O)(=O)NCCc2ccccn2)ccc1Cl	1.61	
O=C(/C=C(O)/C=C/c1ccc(O)cc1)/C=C/c1ccc(O)cc1	-2.14	
O=c1c2ccccc2ncn1/N=C/c1ccccc1		447 nM (active)
CCn1c(SCC(=O)Nc2nccs2)nnc1-c1ccco1	-18.2	
Cn1ccnc1SCC(=O)Nc1ccc2c(c1)OCCO2		2510 nM (active)
COc1ccc(C2=NOC(COC(=O)c3ccc4ccccc4n3)C2)cc1 (centres undefined)	-1.87	
CCCn1c(CCNc2nc(-c3ccc(OC)cc3)cs2)nc2ccccc21	4.91	
COc1ccccc1C(CNC(=O)c1ccc(C)c(S(=O)(=O)N2CCCCC2)c1)N(C)C (centres undefined)	-2.47	
O=[N+]([O-])c1ccc2oc(-c3cccc(O)c3)nc2c1		3160 nM (active)
Cc1cc(/C=N/NC(=O)c2cccnc2)c(C)n1CC(C)C		2820 nM (active)
Cc1ccc(C(=O)Nc2cccc3ncccc23)cc1[N+](=O)[O-]	-3.34	
Cc1ccoc1C(=O)Nc1cccc(Oc2ccccc2)c1		3980 nM (active)
CC(=O)c1cc(C#N)c(N2CC(C)OC(C)C2)nc1C (centres undefined)	-9.19	
Cc1cc(C)cc(OCC(=O)Nc2ccc(N3CCOCC3)cc2N2CCOCC2)c1	-3.26	
Nc1cc(N)nc(SCC(=O)Nc2cccc(S(=O)(=O)N3CCCCC3)c2)n1	-1.91	
CN(CC(=O)NC1CCN(Cc2ccccc2)CC1)S(=O)(=O)c1ccc(Cl)s1	-4.41	
O=C(c1ccco1)N1CCN(C(=O)c2cc(-c3ccccc3F)no2)CC1	26.7	
Cc1occc1C(=O)Nc1nnc(-c2ccncc2)s1	14.6	
CC(C)Oc1ccc(S(=O)(=O)N2CCOCC2)cc1NC(=O)C1CCCC1	-0.79	

Compound	activation, negative = inhibition [%]	Potency
O=C(N/N=C/c1cccc([N+](=O)[O-])c1)C1CC(=O)N(c2ccc(Br)cc2)C1 (centres undefined)	-3.01	
CCOc1ccc(NC(=O)c2ccc(NC(=O)COC(=O)c3ccc(NC(=O)CC#N)cc3)cc2)cc1		2240 nM (active)
N#Cc1ccc(OCC(=O)NC(=O)NC2CCS(=O)(=O)C2)cc1 (centres undefined)	-2.91	
COc1ccc(-c2noc(CSc3ccc(C)cc3)n2)cc1	-4.26	
Cc1cc(C)cc(NC(=O)C(c2ccccc2)N2CCN(CC(=O)N3CCCC3)CC2)c1 (centres undefined)	-6.26	
O=C(NCCSc1ncc(-c2ccccc2)[nH]1)c1ccco1	4.74	
CC1CC(=O)Nc2ccccc2N1C(=O)COc1ccc2cc(Br)ccc2c1 (centres undefined)	3.67	
COCCN(Cc1ccccc1)C(=O)Cc1ccc(S(=O)(=O)N2CCOCC2)s1	-1.26	
CN(CC(=O)Nc1ccc(F)c(F)c1F)C(=O)Cn1cnc2c1c(=O)n(C)c(=O)n2C	0.736	
O=C(c1ccc(N2CCOCC2)c([N+](=O)[O-])c1)N1CCN(S(=O)(=O)c2cccs2)CC1	-3.99	
COc1ccc(/C=C2\SC(=O)N(CCC(=O)NC3CCS(=O)(=O)C3)C2=O)cc1 (centres undefined)		2510 nM (active)
CCc1cc(C(=O)Nc2nnc(C3CC3)s2)sc1C	26.1	
CSc1ccccc1-c1nnc(-c2ccc(Cl)cc2)o1		3980 nM (active)
Cc1cccnc1CC(C)NC(=O)c1cc(COc2cncc(Cl)c2)on1 (centres undefined)	21.8	
COc1ccc(C2Nc3ccccc3C(=O)N2c2ccc(Cl)cc2)cc1Cn1cc([N+](=O)[O-])cn1 (centres undefined)		2000 nM (active)
Cc1cc(C)cc(-c2nnc(SCC(=O)NC3CC3)o2)c1	0.777	
COC(=O)c1cc(NS(=O)(=O)c2ccc3c(c2)c(=O)n(C)c(=O)n3C)cc(C(=O)OC)c1	-1.46	
Cc1ccc(SCC(=O)Nc2ccc3c(c2)OCCO3)cc1		3160 nM (active)
O=C(CSC(=S)N1CCCCC1)c1c(F)cccc1F		1410 nM (active)
CN(C)c1nc(=Nc2cccc(Cl)c2)ss1	0.0085	
CN(CCc1ccccc1)c1ccc([N+](=O)[O-])cn1	16.6	
CCc1ccc(C(=O)N2CCN(S(=O)(=O)c3sc(C(=O)O)c(C)c3C(=O)O)CC2)cc1	0.966	
CCn1nnnc1SCC(=O)Nc1ccc(N(C)C)cc1	24.8	

Reference: PubChem BioAssay AID485297 (National Center for Advancing Translational Sciences (NCATS), 2010)
